Results as given in PubChem BioAssay AID1851 (National Center for Advancing Translational Sciences (NCATS), 2009).
Where “and” joins values, the source holds several entries; their conditions need not be identical. Equal values may be shown once. Among all 16,000 compounds or so, about 5,700 (36%) were called active. Inconclusive results (about 24%) are left out. Calls follow the shape of the dose curve; as a rule, active = well fitted curve in the direction sought with a large enough effect; inconclusive = small, poorly fitted or top-dose-only effect, or effect the other way; inactive = no such curve, though single readings can be large or run the other way. The list shows a part of the results.

molecular target: Cytochrome P450 1A2 (Homo sapiens) (UniProt P05177); experiment: Cytochrome panel assay with activity outcomes; details: recombinant CYP, pro-luciferin dealkylation, luminescence, p450-cyp1a2; series mostly up to 57.1 µM; activity, negative = inhibition: at the top concentration
% is scaled to controls: 0 for no effect and ±100 for the full control effect.

Cytochrome P450 1A2 (Homo sapiens), sequence (P05177 whole entry, looked up): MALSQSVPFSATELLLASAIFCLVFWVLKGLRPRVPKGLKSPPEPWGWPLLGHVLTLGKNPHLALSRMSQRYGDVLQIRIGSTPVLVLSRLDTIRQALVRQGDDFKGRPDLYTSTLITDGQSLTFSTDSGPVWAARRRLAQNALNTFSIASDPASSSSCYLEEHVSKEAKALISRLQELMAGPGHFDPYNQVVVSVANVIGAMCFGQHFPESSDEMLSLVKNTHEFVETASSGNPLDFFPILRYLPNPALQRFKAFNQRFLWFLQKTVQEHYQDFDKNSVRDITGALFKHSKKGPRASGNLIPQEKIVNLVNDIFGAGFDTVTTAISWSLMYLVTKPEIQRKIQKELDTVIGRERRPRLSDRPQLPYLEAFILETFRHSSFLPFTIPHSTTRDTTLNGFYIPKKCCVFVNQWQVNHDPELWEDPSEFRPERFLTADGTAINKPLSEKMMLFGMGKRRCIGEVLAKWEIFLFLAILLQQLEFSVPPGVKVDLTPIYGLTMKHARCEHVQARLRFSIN

activity, negative = inhibition, inactive:
C[C@@H]1CC[C@H]2C(=O)N3[C@@H](CC[C@@H](C)[C@@H]3c3ccc(Br)cc3)C(=O)N2[C@@H]1c1ccc(Br)cc1 -18.2% [at 11.4 µM]
C[C@]12CC[C@H]3c4ccc(OC[C@H]5CO5)cc4CC[C@H]3[C@H]1CC[C@@H]2O -8.48% [at 11.4 µM]
O=C1C=C(Nc2nc(C(=O)O)cc(=O)[nH]2)c2ccccc2C1=O -15.8% [at 2.29 µM]
CN(C)c1ccc(O)c2c1C[C@H]1C[C@H]3[C@@H](N(C)C)C(=O)C(C(N)=O)=C(O)[C@]3(O)C(=O)C1=C2O -5.13% [at 25.6 µM]
CCCc1nnc(SCC(=O)N2CCCCC2C)n1CC1CCCO1 (centres undefined) 17.6%
Nc1ncnc2c1ncn2C[C@@H](O)C(=O)O -12.5% [at 11.4 µM]
Cc1noc(C)c1C(=O)N1CCC2(CCN(C(=O)Nc3ccccc3)CC2)CC1 -8.72%
CC(C)=NO[C@@H](C)c1cn([C@H](CO)Cc2ccccc2)nn1 -7.23% [at 11.4 µM] and -1.97% [at 11.4 µM]
O=C(c1cnccn1)N1CCC2(CCCN(c3ccccc3)C2)CC1 -3.6%
CCc1cc2c(=O)n(-c3ccccc3)c(=S)[nH]c2s1 -27.5%
S=C1SCN(C2CCCCCCCCCCC2)CN1C1CCCCCCCCCCC1 -14.7% [at 2.29 µM]
COC(=O)Cn1c(=O)c2c(nc(Br)n2Cc2ccccc2Cl)n(C)c1=O -11.9%
CC(C)(C[C@@]1(C)NC(=O)NC1=O)OCc1ccccc1 -12.1% [at 2.29 µM]
O=C(CCc1ccccc1)NNC(=O)c1ccco1 7.32%
CCN(CC)C[C@@H](O)CN1CCCCc2nc(C)c(C)cc21 -9.64% [at 11.4 µM]

AC50, active:
O=C(CCCc1ccccn1)c1ccccc1 5.01 µM
Cc1ccc(COn2c(-c3ccc(Cl)cc3)nc3ccc([N+](=O)[O-])cc32)cc1 0.398 µM
CC(=O)OCc1nc2ccccc2s1 2.82 µM
CCOC(=O)c1[nH]c2ccc(Cl)cc2c1-c1ccccc1 0.398 µM
Cc1ccc(C(=O)NC(=S)NCC2CCCO2)cc1 (centres undefined) 7.08 µM
Cc1cccc(NC(=O)c2ccc([N+](=O)[O-])o2)n1 5.01 µM
COc1cc(OC)cc(C(=O)NC(=S)NCCc2ccccc2)c1 1.26 µM
Clc1ccc(-c2nnc(-c3ccccc3)c(N3CCSCC3)n2)cc1 1.12 µM
O=C(CSc1nnc(SCc2cccc3ccccc23)s1)c1ccc2c(c1)OCO2 2.24 µM
COc1ccc(CNc2ncncc2-c2ccc(C(=O)N(C)C)cc2)c(OC)c1 15.8 µM
C=C(C)c1cccc(C(C)(C)NC(=O)Nc2cc(C)ccc2OC)c1 11.2 µM
N#CC(C#N)=NNc1ccc2cn[nH]c2c1 1.26 µM

AC50, inactive:
O=C(NC1CCCc2ccccc21)C1CCN(S(=O)(=O)N2CCCCCC2)CC1 (centres undefined)
O=C(CSc1ccccc1)Nc1ccc(NC(=O)c2ccco2)cc1
